HP1b chromo inh: HTS for Inhibitors of HP1-beta Chromodomain Interactions with Methylated Histone Tails | AlphaScreen HP1-beta / biotin-H3K9me3 peptide binding | 390,000 compounds, 0.56% hits | Potency, µM (highest dose often 114 µM), without a hit: at the top dose activity change, negative = inhibition, hits mostly inhibitors | Chromobox protein homolog 1 (Homo sapiens), P83916 | AID 540317, 2011; also: nearly all actives have a fitted effect of over 70% in size
Target sequence (P83916 whole entry, looked up): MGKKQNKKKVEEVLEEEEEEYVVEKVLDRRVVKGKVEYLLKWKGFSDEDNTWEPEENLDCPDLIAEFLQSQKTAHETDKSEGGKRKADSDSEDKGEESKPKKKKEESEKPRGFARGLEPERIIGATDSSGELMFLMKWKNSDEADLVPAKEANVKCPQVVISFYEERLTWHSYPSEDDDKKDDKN
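AlphaScreen: HP1-beta (50 nM) preformed 30 min with biotin-H3(1-18)K9me3 peptide (50 nM) in PBS pH 7.4, 0.01% Tween-20. Compound added for 30 min at RT, then streptavidin donor/nickel chelate acceptor beads (10 ug/mL) for 30 min.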
L3MBTL1 inh: qHTS Assay for the Inhibitors of L3MBTL1; Potency, µM (titrated, usually from 57.1 µM), for the others: at the top dose activity, negative = inhibition, actives largely listed as inhibitors; Lethal(3)malignant brain tumor-like protein 1 (Homo sapiens), Q9Y468; AID 485360, 2010; AlphaScreen L3MBTL1–H3K9me1 peptide binding; 230,000 compounds, 0.66% hits; also: % is scaled to controls: 0 for no effect and ±100 for the full control effect; nearly all actives have a fitted effect of over 60% in size
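First, the protein-peptide complex forms for 30 min at room temperature (L3MBTL1 50 nM, biotinylated H3K9me1 peptide 75 nM). Next, compounds are pin-transferred and incubated 30 min. Finally, AlphaScreen beads are added and read after 30 min.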
JMJD2A Tudor: qHTS Assay for Inhibitors of JMJD2A-Tudor Domain; Lysine-specific demethylase 4A (Homo sapiens), O75164; AlphaScreen JMJD2A-Tudor / H3K4me3 peptide binding; Potency, µM (series often up to 114 µM), for inactives: top-dose activity change, negative = inhibition, hits mostly inhibitors; 390,000 compounds, 4.4% hits; AID 504339, 2011; also: % is scaled to controls: 0 for no effect and ±100 for the full control effect; nearly all actives have a fitted effect of over 50% in size
VDR inhibitor: Inhibitors of the vitamin D receptor (VDR): qHTS; Potency, µM, inactives show max response, negative = inhibition, most hits filed as inhibitors; VDR-SRC2-3 peptide fluorescence polarization, 2 h; AID 504847, 2011; 400,000 compounds, 0.93% hits; also: % is scaled to controls: 0 for no effect and ±100 for the full control effect
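Measured by FP: displacement of SRC2-3 coactivator peptide from VDR by library compounds, following a two-hour ambient incubation.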
BAZ2B block: qHTS Assay for Inhibitors of BAZ2B; Potency, µM (highest dose often 114 µM), for inactives: at the highest dose activity change, negative = inhibition, usual class: inhibitors; AID 504333, 2011; 360,000 compounds, 4.4% hits; Bromodomain adjacent to zinc finger domain protein 2B (Homo sapiens), Q9UIF8; AlphaScreen BAZ2B-H3K14Ac peptide displacement; also: % is scaled to controls: 0 for no effect and ±100 for the full control effect; nearly all actives have a fitted effect of over 60% in size
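AlphaScreen displacement of biotin-H3(5-23)K14Ac peptide (50 nM final) from BAZ2B (50 nM final) in PBS pH 7.4, 0.01% Tween-20; complex preformed 30 min RT, then compounds (top 110 uM) 30 min RT, beads 20 min dark.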
PLK1 PBD block: qHTS for Inhibitors of PLK1-PDB (polo-like kinase 1 - polo-box domain): Primary Screen; Serine/threonine-protein kinase PLK1 (Homo sapiens), P53350; Plk1 PBD binding of FITC phosphopeptide, fluorescence polarization; Potency, µM, inactives show max response, negative = inhibition, actives largely listed as inhibitors; 360,000 compounds, 2.8% hits; also: series mostly up to about 57 µM; % is scaled to controls: 0 for no effect and ±100 for the full control effect; nearly all actives have a fitted effect of over 65% in size
Active calls of the source: *; ? = inconclusive; . = not tested or not shown; [ ] = another dose, or the depositor's remark. An excerpt weighted towards active compounds, which were near 6.9% of everything screened. Calls follow the shape of the dose curve; as a rule, active = well fitted curve in the direction sought with a large enough effect; inconclusive = small, poorly fitted or top-dose-only effect, or another doubt; inactive = no such curve, though single readings can be large; an effect the other way counts as inactive or inconclusive. Potency is read from the fitted curve at half-maximal effect.

SMILES	HP1b chromo inh	L3MBTL1 inh	JMJD2A Tudor	VDR inhibitor	BAZ2B block	PLK1 PBD block
Cc1ccc(S(=O)(=O)c2nc(-c3ccccc3Cl)oc2N(C)C)cc1	10%	.	-23%	1%	-1%	4%
COc1ccc(CCNC(=O)c2cc3ccccn3n2)c(OC)c1OC	31%	-2%	-2%	-4%	-3%	-1%
Cc1ccccc1Cn1cnc2nc3c(cc2c1=O)CC(C)CC3 (stereo not drawn)	52%[57 µM]	.	-3%	-4%	15%	.
CCOC(=O)/C(=C/C=C1\Sc2cc(C)c(C)cc2N1CC)C(C)=O	16%	-5%	-21%	11%	40µM*	61%
CCCC(=O)NC(c1cccs1)c1cc(Cl)c2cccnc2c1O (stereo not drawn)	45%	-6%	-17%	-8%	-4%	-2%
C=CCOn1c(=O)c(-c2ccc(OC)cc2)[n+]([O-])c2ccccc21	51%	0%	-3%	-5%	-26%	12µM*
C=CCN1C(=O)/C(=C\C=C2\N(C)c3ccccc3C2(C)C)SC1=S	?	-11%	?	17%	?	?
COc1ccc(Nc2nc(N3CCCC3)c3ccccc3n2)cc1	?	.	45µM*	-2%	?	1%
CCC(C)[C@H](NS(=O)(=O)c1ccc(C)cc1)C(=O)N1CCC(C(=O)N[C@@H](Cc2ccccc2)C(=O)O)CC1 (stereo partly drawn)	53%	.	-10%	-26%	-1%	-1%
O=C(CNC(=O)c1nc[nH]c1C(=O)N1CCc2ccccc2C1)OCc1ccccc1	4%	-2%	?	79µM*	-33%	19µM*
CC1=NN(c2ccc(C)cc2C)C(=O)C1C(c1cccc(O)c1)C1C(=O)N(c2ccc(C)cc2C)N=C1C (stereo not drawn)	-2%	-5%	-27%	?	-9%	27µM*
C=CCOC(=O)C1=C(C)NC(SCC(=O)Nc2nccs2)=C(C#N)C1c1cccs1 (stereo not drawn)	-13%	-9%	-13%[11.4 µM]	-15%	-6%	30µM*
CCOc1ccc2nc(N3CCCC(C(=O)Nc4ccccc4CC)C3)sc2c1 (stereo not drawn)	11%	.	-8%	21%	3%	.
Cn1c(SCC(=O)N2CCc3ccccc32)nc2cccnc21	-15%	-4%	-7%[11.4 µM]	-25%	-1%	24µM*
Cc1ccc(C)c(S(=O)(=O)c2nnn3c2nc(NC2CCCC2)c2sccc23)c1	1%	.	-21%	-1%	-20%	.
Cc1oc2ncnc(N3CCCCC3)c2c1C(=O)Nc1cccc(Cl)c1C	22%	.	-17%	2%	1%[57.1 µM]	.
c1ccc(C[n+]2c(-c3ccccc3)csc2Nc2ccccc2)cc1	25µM*	-4%	?	-19%	7.9µM*	-4%
CCCc1cc(-c2[nH]ncc2-c2ccc3c(c2)OCCCO3)c(O)cc1O	-20%	-24%	40µM*	11%	?	-1%
S=c1nc[nH]c2c1sc1nc(-c3ccccc3)c3c(c12)CCCC3	9%	-9%	?	2%	-6%	30µM*
O=C(Nc1ccc(Br)cc1F)C1CCN(c2nc3ccccc3[nH]2)CC1	14%[57 µM]	.	-21%	14%	4%	.
O=C(C=Cc1cccs1)c1ccccc1	57%	.	-1%	?	.	-4%
Cc1nc(C)c(-c2csc(NCc3ccco3)n2)s1	-18%	.	?	-5%	50µM*	-15%
Clc1ccc(-c2csc3ncnc(Cl)c23)cc1	45%[57 µM]	13%	7%	3%	3%	-8%
COc1ccccc1N1CCN(Cc2ccco2)CC1	-54%	-4%	3.2µM*	-2%	?	-1%
COc1ccc(CN2CCC(Cc3ccccc3)CC2)cc1OC	?	-5%	20µM*	?	?	-4%

High-throughput results: PubChem BioAssay, National Center for Advancing Translational Sciences (NCATS)
